PubChem BioAssay (EPA / NIEHS)
Active and inactive are the calls of the source. How the source made its calls: active means hit-call score of the fitted dose curve at least 0.9, where 1 is the maximum; inactive means score below 0.9.

Assay: CEETOX_H295R_11DCORT: CeeTox H295R High-throughput Steroidogenesis Assay for 11-Deoxycortisol (11DCORT) (AID 2283432);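 on AC50: 11-deoxycortisol secreted into the medium measured by LC-MS/MS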
Details: actives raise or lower the signal
Experimental: CEETOX_H295R is a cell-based, multiplexed-readout assay that uses H295R, a human adrenal gland cell line, with measurements taken at 48 hours after chemical dosing in a 96-well plate.CEETOX_H295R_11DCORT is one of 23 assay component(s) measured or calculated from the CEETOX_H295R assay. It is designed to make measurements of hormone induction, a form of inducible reporter, as detected with absorbance signals by HPLC-MS-MS technology.Data from the assay component CEETOX_H295R_11DCORT was analyzed into 1 assay endpoint. This assay endpoint, CEETOX_H295R_11DCORT, was analyzed with bidirectional fitting relative to DMSO as the negative control and baseline of activity. Using a type of inducible reporter, gain or loss-of-signal activity using HPLC-MS-MS was used to understand synthesis of 11-Deoxycortisol in H295R cell line at 48hr of chemical exposure. To generalize the intended target to other relatable targets, this assay endpoint is annotated to the steroid hormone intended target family, where the subfamily is glucocorticoids.
Cell culture and media preparation procedures were conducted in accordance with OECD Test No. 456 guidelines, with minor modifications. H295R cells (ATCC CRL-2128) were expanded for 5 passages and frozen in batches in liquid nitrogen. Prior to the steroidogenesis assay, H295R cells were thawed and passed at least 4 times. The maximum passage was 10. Cells were maintained in a 1:1 mixture of DMEM/F12 supplemented with 5ml/L ITS+ Premix (BD Bioscience) and 12.5 ml/L Nu-Serum (BD Bioscience). After seeding cells into 96-well plates at 50-60% confluency, cells were allowed to adhere overnight. Prior to chemical testing, culture medium was replaced with 175 uL medium containing 10 uM forskolin to stimulate steroidogenesis for 48 hours. Following prestimulation, forskolin medium was replaced with medium containing test chemical solubilized in DMSO (ensuring a final concentration of 0.1% DMSO). Test chemicals were incubated for 48 hours, then the medium was removed and split into 2 vials containing approximately 75uL each, and stored at -80 C prior to hormone analysis. For steroid quantification, media samples were shipped to OpAns, LLC (Durham, NC) on dry ice, and samples were thawed to room temperature prior to liquid-liquid extraction. Steroid hormones were extracted from media samples using methyl tertbutyl ether (MTBE). An extra derivatization with dansyl chloride was included for estrogen (estrone and estradiol) detection only. Steroid hormones were separated by HPLC, eluted using a reverse phase C18 gradient with electrospray positive ionization, followed by quantification by tandem mass spectrometry (MS/MS). Data were acquired on a MassHunter Workstation Acquisition version B03.01 (Agilent Technologies, Inc.) and processed using MassHunter Quantitative Analysis for QQQ. Accuracy was determined for each hormone analyte from 3 standards to determine upper and lower limits of quantification (ULOQ and LLOQ, respectively) using a 7-point standard curve. Precision and accuracy of the extraction and quantification methods were calculated as the percent relative standard deviation (%RSD) of the spiked standards and percent spiked standard recovered, respectively. The goal was to achieve 100% accuracy (i.e., recover all spiked-in standard at quantification with minimal loss during run time) and good precision (i.e., have %RSD <15% to ensure reproducibility). Test medium was removed following chemical exposure, and cell viability was evaluated in the same wells by MTT. MTT procedures were as follows: after removal of test medium, 500 uL of 0.5 mg/ml of 3-[4,5-dimethylthiazol-2-y]2,5-diphenyltetrazoliumbromide solution was added to the cells. Following a 4-hour incubation at 37 C and 5% CO2 to allow formazan-crystal formation, the MTT solution was removed and blue formazan salt crystals were solubilized using 500uL anhydrous isopropanol with shaking for 20 minutes. […]

Compound | AC50 | outcome
Cc1cc(C(C)(C)c2ccc(O)c(C)c2)ccc1O | 5 µM (active) | 
O=S1OC[C@@H]2[C@H](CO1)[C@]1(Cl)C(Cl)=C(Cl)[C@@]2(Cl)C1(Cl)Cl (some centres undefined) | 39.7 µM (active) | 
Cc1ccccc1OP(=O)(Oc1ccccc1C)Oc1ccccc1C |  | inactive
OC(Cc1ccccc1Cl)(Cn1[nH]cnc1=S)C1(Cl)CC1 (centres undefined) |  | inactive
C[C@]12CC[C@@H](O)C[C@@H]1CC[C@@H]1[C@@H]2CC[C@]2(C)C(=O)CC[C@@H]12 |  | inactive
CCC[CH2][Sn]([Cl])([Cl])[CH2]CCC |  | inactive
CCOP(=O)(OCC)OC(=CCl)c1ccc(Cl)cc1Cl | 5.43 µM (active) | 
CCCCCCCCCCCCN(C)C |  | inactive
O=[N+]([O-])c1ccc(Nc2ccccc2)cc1 |  | inactive
CCOCn1c(-c2ccc(Cl)cc2)c(C#N)c(Br)c1C(F)(F)F | 15.3 µM (active) | 
Cc1cc(Cl)ccc1O |  | inactive
CCOP(=S)(OCC)O/N=C(\C#N)c1ccccc1 | 82.5 µM (active) | 
CC(C)=CC1C(C(=O)OCc2cccc(Oc3ccccc3)c2)C1(C)C (centres undefined) | 29.3 µM (active) | 
Oc1cccc(-c2ccccc2)c1 |  | inactive
CC(C)(C)c1ccccc1O |  | inactive
COC(=O)Nc1cccc(OC(=O)Nc2cccc(C)c2)c1 | 9.94 µM (active) | 
CC(C)(COCC1CO1)COCC1CO1 (centres undefined) |  | inactive
OC(Cc1ccccc1Cl)(Cn1cncn1)C1(Cl)CC1 (centres undefined) | 11.8 µM (active) | 
COc1ccc(N)cc1 |  | inactive
